Structures are written as SMILES. “And” between values parts separate entries of the source, which are not always exact repeats. Identical values can stand only once.

In the experiment the target is C-X-C chemokine receptor type 5 (Homo sapiens) (UniProt P32302). Nature of the experiment: antagonism of CXCR6 versus CXCR5 signaling – cell-based, CHO-K1 PathHunter beta-arrestin, luminescence, set 4, selectivity assay for CXCR6 antagonist project, profiling panel (AID 651919). The conditions noted are these: run 1, at 79 µM (top of the series).
For `COc1ccc(NC(=O)CN2C3CCCC2CC(NC(=O)c2cc(OC)cc(OC)c2)C3)cc1` (centres undefined), the inhibition (in general, the relative decrease from the control value, in per cent) was 22.9%.
Turning to `COc1ccccc1NC(=O)CN1C2CCCC1CC(NC(=O)c1cc(OC)c(OC)c(OC)c1)C2` (centres undefined), the inhibition worked out at 10.1%.
Regarding `COc1cc(OC)cc(C(=O)NC2CC3CCCC(C2)N3CC(=O)Nc2ccc(C)cc2)c1` (centres undefined), the inhibition came to 8.41%.
As to `COc1ccc(NC(=O)CN2C3CCCC2CC(NC(=O)c2ccc(OC)cc2)C3)cc1` (centres undefined), the inhibition was -6.48%.
Consider `COc1ccc(C(=O)NC2CC3CCCC(C2)N3CC(=O)Nc2ccc(Cl)cc2)cc1` (centres undefined), for which the inhibition stood at 34.5%.
Take `COc1ccc(CN2C3CCCC2CC(NC(=O)c2cc(OC)c(OC)c(OC)c2)C3)cc1` (centres undefined): the inhibition was 37%.
Under `COc1cccc(C(=O)NC2CC3CCCC(C2)N3CC(=O)Nc2ccc(Cl)cc2)c1` (centres undefined) stands -2.39%; under `COc1cc(C(=O)NC2CC3CCCC(C2)N3CC(=O)Nc2ccc(Cl)cc2)cc(OC)c1OC` (centres undefined), -11.9%.
As for `COc1ccc(C(=O)NC2CC3CCCC(C2)N3CC(=O)Nc2ccc(F)cc2)cc1` (centres undefined), the inhibition is -9.29%.
Take `O=C(CN1C2CCCC1CC(NC(=O)c1ccc3c(c1)OCO3)C2)Nc1ccc(F)cc1` (centres undefined): the inhibition came to 6.87%.
Under `COc1cc(OC)cc(C(=O)NC2CC3CCCC(C2)N3CC(=O)Nc2ccc(Cl)cc2)c1` (centres undefined) stands 22.6%.
As for `COc1ccc(NC(=O)CN2C3CCCC2CC(NC(=O)c2cccc(OC)c2)C3)cc1` (centres undefined), the inhibition was determined as 8.8%.
For `O=C(CN1C2CCCC1CC(NC(=O)c1ccc3c(c1)OCO3)C2)Nc1ccccc1` (centres undefined), the inhibition is 27.8%.
Turning to `COc1ccc(C(=O)NC2CC3CCCC(C2)N3CC(=O)Nc2ccccc2)cc1` (centres undefined), the inhibition was 3.68%.
Take `COc1ccc(C(=O)NC2CC3CCCC(C2)N3CC(=O)Nc2ccc(C)cc2)cc1` (centres undefined): the inhibition was found to be 22.2%.
With `COc1cc(C(=O)NC2CC3CCCC(C2)N3CC(=O)Nc2ccccc2)cc(OC)c1OC` (centres undefined), the inhibition was 8.6% and 15.6%.
For `COc1cc(C(=O)NC2CC3CCCC(C2)N3CC(=O)Nc2ccc(C)cc2)cc(OC)c1OC` (centres undefined), the inhibition is 2.28%.
Consider `COc1cc(C(=O)NC2CC3CCCC(C2)N3CC(=O)Nc2ccccc2Cl)cc(OC)c1OC` (centres undefined), for which the inhibition was 29.2% and 16%.
As to `Cc1ccc(NC(=O)CN2C3CCCC2CC(NC(=O)c2ccc4c(c2)OCO4)C3)cc1` (centres undefined), the inhibition came out at 42%.
Under `COc1cc(OC)cc(C(=O)NC2CC3CCCC(C2)N3CC(=O)Nc2ccc(F)cc2)c1` (centres undefined) stands 32.4%; under `COc1cccc(C(=O)NC2CC3CCCC(C2)N3CC(=O)Nc2ccccc2)c1` (centres undefined), 10.5%; under `COc1cccc(C(=O)NC2CC3CCCC(C2)N3CC(=O)Nc2ccc(C)cc2)c1` (centres undefined), 44.1%.
Regarding `COc1ccc(C(=O)NC2CC3CCCC(C2)N3CC(=O)Nc2ccc(Cl)cc2)cc1OC` (centres undefined), the inhibition was determined as 0.551%.
Under `COc1ccc(C(=O)NC2CC3CCCC(C2)N3CC(=O)Nc2ccccc2)cc1OC` (centres undefined) stands 16.5%; under `O=C(CN1C2CCCC1CC(NC(=O)c1ccccc1)C2)Nc1ccccc1` (centres undefined), 8.48%; under `COc1ccc(NC(=O)CN2C3CCCC2CC(NC(=O)c2ccc4c(c2)OCO4)C3)cc1` (centres undefined), 21%.
Regarding `O=C(CN1C2CCCC1CC(NC(=O)c1ccc3c(c1)OCO3)C2)Nc1ccc(Cl)cc1` (centres undefined), the inhibition worked out at 44.8%.
The value for `COc1ccc(C(=O)NC2CC3CCCC(C2)N3CC(=O)Nc2ccc(C)cc2)cc1OC` (centres undefined) was 22.7%; that for `COc1ccc(NC(=O)CN2C3CCCC2CC(NC(=O)c2ccc(OC)c(OC)c2)C3)cc1` (centres undefined) was -3.99%; that for `COc1ccc(C(=O)NC2CC3CCCC(C2)N3CC(=O)Nc2ccc(F)cc2)cc1OC` (centres undefined) was 1.06%.
Under `COc1cc(OC)cc(C(=O)NC2CC3CCCC(C2)N3CC(=O)Nc2ccccc2)c1` (centres undefined) stands 37.4%; under `COc1cc(C(=O)NC2CC3CCCC(C2)N3CC(=O)Nc2ccc(F)cc2)cc(OC)c1OC` (centres undefined), 1.06%; under `COc1ccc(NC(=O)CN2C3CCCC2CC(NC(=O)c2cc(OC)c(OC)c(OC)c2)C3)cc1` (centres undefined), -6.42%.
Under `COc1cccc(C(=O)NC2CC3CCCC(C2)N3CC(=O)Nc2ccc(F)cc2)c1` (centres undefined) stands -4.11%.
